Hits are enriched below; roughly 9.2% of the tested compounds scored in any of these assays.
FLuc counter – firefly luciferase modulation, counter-screen for miR-21 project. P08659. purified FLuc, Km substrates, luminescence inhibition. Potency, µM (highest dose often 57.5 µM), usual class: inhibitors. hit rate 6.9% among 360,000. AID 588342; note: nearly all actives have a fitted effect of over 55% in size
Target sequence (P08659 whole entry, looked up): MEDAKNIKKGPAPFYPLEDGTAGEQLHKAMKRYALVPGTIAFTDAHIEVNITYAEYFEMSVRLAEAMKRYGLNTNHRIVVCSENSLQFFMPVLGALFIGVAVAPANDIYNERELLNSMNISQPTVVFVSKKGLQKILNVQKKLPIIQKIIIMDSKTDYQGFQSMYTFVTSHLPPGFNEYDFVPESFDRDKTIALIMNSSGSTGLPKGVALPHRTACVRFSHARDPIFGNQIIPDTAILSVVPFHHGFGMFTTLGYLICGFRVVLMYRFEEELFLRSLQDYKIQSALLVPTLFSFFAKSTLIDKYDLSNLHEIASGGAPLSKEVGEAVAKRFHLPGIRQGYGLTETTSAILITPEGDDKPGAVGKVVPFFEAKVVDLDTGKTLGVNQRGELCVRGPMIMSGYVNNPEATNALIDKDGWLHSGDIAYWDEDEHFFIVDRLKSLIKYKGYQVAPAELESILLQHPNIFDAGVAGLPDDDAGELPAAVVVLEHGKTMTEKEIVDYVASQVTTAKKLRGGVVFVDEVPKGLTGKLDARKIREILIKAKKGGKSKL
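Purified P. pyralis luciferase (10nM final) with 10uM D-luciferin and 10uM ATP (Km levels) in 50mM Tris acetate pH 7.5, 10mM Mg acetate, 0.01% Tween-20, 0.05% BSA; qHTS 6-point titration, ~60 µM downward; luminescence read.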
ELG1 genotox – genotoxicity induction in ELG1-luciferase HEK293T cells; HEK293T ELG1-luciferase reporter, luminescence, 16 h; Potency, µM (doses to about 46 µM), hits mostly activators; hit rate 1.3% among 330,000; AID 504466; note: nearly all actives have a fitted effect of over 60% in size
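HEK293T cells expressing luciferase-tagged ELG1 were exposed to compound or DMSO vehicle for 16 hr at 37 °C and 5% CO2. Luciferase activity was then measured with ONE-Glo after 30 min at room temperature.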
SMN2 splice enh – enhancers of SMN2 splice variant expression; HEK293 SMN2-luciferase splicing reporter, luminescence, 30-36 h; Potency, µM (titrated, usually from 46.1 µM), actives largely listed as activators; hit rate 2.8% among 210,000; note: nearly all actives have a fitted effect of over 55% in size
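HEK293 cells carry an SMN2 minigene-luciferase reporter in which exon 7 inclusion puts luciferase in frame. Cells were seeded at 2000 cells/well, attached for 10-12 hours, then exposed to compounds for 30-36 hours at 37C before ONE-Glo luminescence.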
NPC1 prom act – activators of NPC1 promoter; Potency, µM (series often up to 9.22 µM), actives largely listed as activators; Huh7 NPC1 promoter luciferase reporter, 24 h; AID 485313; hit rate 2.4% among 320,000; note: nearly all actives have a fitted effect of over 60% in size
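Stable NPC1-promoter luciferase Huh7 line; cpd (DMSO) 24 h, 37 °C, 5% CO2; Amplite luciferase reagent 10 min RT; luminescence readout. qHTS format.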
Rab9 promoter act – activates the Rab9 promoter. Potency, µM (titrated, usually from 9.22 µM), actives largely listed as activators. hit rate 2.8% among 320,000. Huh7 Rab9 promoter-luciferase reporter, luminescence, 24 h; note: nearly all actives have a fitted effect of over 60% in size
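Huh7 reporter line, Rab9 promoter upstream of luciferase. Compound exposure 24 h at 37 °C in reduced-serum medium with 10% FBS. Read-out: luminescence.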
ELG1 repair inh – blocks ELG1-dependent DNA repair in HEK293T cells; HEK293T ELG1-luciferase reporter, luminescence, 16 h; DNA damage induced by 5-fluorouridine; hit rate 2.3% among 330,000; Potency, µM (titrated, usually from 46.1 µM), most hits filed as inhibitors; note: nearly all actives have a fitted effect of over 55% in size
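DMSO vehicle served as the neutral condition. Each well held 2,000 cells given 5-fluorouridine plus compound; after 16 hr at 37 °C/5% CO2, ONE-Glo was added and luciferase measured 30 min later.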
A number is an active result; 0 = inactive; ? = inconclusive; - = no result shown; [ ] = remark or other dose. Calls come from the whole dose curve; as a rule, active = well fitted curve in the direction sought with a large enough effect; inconclusive = small, poorly fitted or top-dose-only effect, or another doubt; inactive = no such curve, though single readings can be large; an effect the other way counts as inactive or inconclusive.

SMILES	FLuc counter	ELG1 genotox	SMN2 splice enh	NPC1 prom act	Rab9 promoter act	ELG1 repair inh
C(=N\Nc1nc2ccccc2s1)/c1ccco1	1.2µM	?	1.6µM	2.2µM	1.3µM	?
COc1ccc2c(c1)OCc1c-2oc2cc(OC)ccc12	-	-	13µM	-	-	-
NC(=O)C1CCN(S(=O)(=O)c2cc3c4c(c2)CCN4C(=O)CC3)CC1	0	0	-	0	0	0
Brc1ccccc1-c1nnc(CSc2nnc3sc4ccccc4n23)o1	?	0	0	0	3.98µM	0
COc1ccc(CCNC(=O)c2cc(-c3ccncc3)nc3c(Cl)cccc23)cc1OC	0	0	0	0	0	?
O=[N+]([O-])c1ccc2nc(-c3ccccc3)oc2c1	9.5µM	?	11µM	2.8µM	3.2µM	?
Oc1[nH]c(=S)sc1C=C1N=c2ccccc2=N1	6µM	?	-	?	0	?
CCOc1ccc(/C=N/Nc2cc(C)nc(N3CCOCC3)n2)cc1	1.35µM	0	-	0	0	?
COC(=O)C(=Cc1ccc(-c2ccsc2C(=O)OC)o1)C(=O)OC	10.7µM	0	-	0	0	0
CN1CCN(C(=O)c2ccccc2NC(=O)c2sc3ccccc3c2Cl)CC1	?	0	-	0	0	0
Cc1c(C(=S)Nc2ccccc2)cnn1-c1ccccc1	15.1µM	0	0	?	?	0
CCOC(=O)CC(=O)CSc1nc2c(c(C)c1C#N)CCC2	11µM	0	0	0	0	0
O=C(Cc1c(Cl)cccc1Cl)Nc1ccc(S(=O)(=O)Nc2ncccn2)cc1	0	0	-	0	0	0
CCOc1ccc(NC(=O)CSc2nnc(Cc3csc(C)n3)o2)cc1	0	0	-	0	0	0
Cc1cccc(Cn2ccc(NC(=O)c3ccc4c(c3)OCO4)n2)c1	16.9µM	0	0	0	0	0
CN(C)c1cccc2c1c(NC(=O)c1ccc(Cl)cc1)nn2C	0	0	-	0	0	0
CC(=O)C1=C(C)NC(SCC(=O)c2ccc(-c3ccccc3)cc2)=C(C#N)C1c1cccnc1 (stereo not given)	?	0	0	0	0	0
CC1=C(C(=O)Nc2ccc(C(=O)NCCC(C)C)cc2)SCCO1	0	0	-	0	0	0
CN(C)CCNc1oc(-c2cccc(Cl)c2)nc1C#N	0	?	0	0	0	0
CCc1cc(C(=O)NC(C)c2ccccc2)no1 (stereo not given)	0	-	0	-	-	-
COc1ccc(N2CCN(S(=O)(=O)c3ccc(F)c(C(=O)Nc4ccccc4Cl)c3)CC2)cc1	0	-	-	-	-	-
CCOc1ccc2ccccc2c1/C=N\NC(=O)c1ccc([N+](=O)[O-])cc1	9.5µM	0	-	0	0	?
CCc1ccc(CN(Cc2cccnc2)C(=O)/C=C/c2ccc(OC)cc2)cc1	0	0	-	0	0	?
O=C(CSc1nnnn1-c1cccc(O)c1)NC1CC1	0	0	-	0	0	0
Cc1nn(C)cc1/C=C/C(=O)c1ccccc1	1.51µM	?	0	?	?	?
SMILES	FLuc counter	ELG1 genotox	SMN2 splice enh	NPC1 prom act	Rab9 promoter act	ELG1 repair inh
O=C(COC(=O)c1cccc(Br)c1)NCCc1ccccc1	0	0	0	0	0	0
N#Cc1c(NC(=S)NC(=O)c2ccccc2)sc2c1CCC2	0	?	0	0	?	?
Cc1ccccc1SCCNC(=O)c1ccccc1Br	23.9µM	0	0	0	?	?
O=C(NCCn1cc(SCC(=O)N2CCOCC2)c2ccccc21)c1ccccc1	0	0	0	0	0	0
Oc1ccccc1C1CC(c2cccs2)=NC(c2ccc(Cl)cc2)N1 (stereo not given)	?	0	-	0	?	0
CCCc1cc(NCc2ccccn2)n2c(nc3ccccc32)c1C#N	11µM	0	0	0	0	?
CCOc1cccc2sc(NC(=O)c3ccc(Br)s3)nc12	2.7µM	0	0	0	0	0
COc1ccc(C(=O)Nc2ccc(N3CCCCC3)cc2)cc1Br	?	0	?	0	?	?
Cc1ccc(CNC(=O)CN2C(=O)C3(SCC(=O)N3c3ccc(F)c(F)c3)c3ccccc32)cc1 (stereo not given)	0	-	-	-	-	-
Cc1ccc(-c2noc(C3CCCN(S(=O)(=O)c4ccc5ccccc5c4)C3)n2)o1 (stereo not given)	?	0	0	0	0	0
CCN(C(=O)CN1CCN(c2cccc(C(F)(F)F)c2)CC1)c1c(N)n(Cc2ccccc2)c(=O)[nH]c1=O	0	0	?	0	0	?
COC(=O)c1ccc2nc(Nc3nc4c(F)cc(F)cc4s3)sc2c1	5.36µM	?	0	0	0	?
COC(=O)c1ccc(N(CC(=O)NC2CCCCC2)C(=O)CNC(=O)c2ccco2)cc1	0	0	-	0	0	0
Cc1ccc(Cl)cc1N1CCN(C(=O)c2sc3nc4n(c(=O)c3c2C)CCC4)CC1	0	-	-	-	-	-
NC(=O)C1CCN(C(=O)CN2C(=O)c3ccccc3S2(=O)=O)CC1	0	0	0	0	0	0
CCOc1ccc(NC(=O)Nc2ccc3nsnc3c2)cc1	?	0	0	0	0	?
COc1ccc(-c2csc(NC(=O)/C(N=Nc3ccccc3)=C(\C)O)n2)cc1	?	0	0	0	0	0
Cc1[nH]c(=O)[nH]c(=O)c1NS(=O)(=O)c1ccccc1	0	0	0	0	0	0
CCOC(=O)C(=Cc1ccc(-c2ccsc2C(=O)OC)o1)C(=O)OCC	19µM	0	0	0	0	?
CCC(CO)Oc1cc(NC(=O)c2ccccc2F)c2ncn(C(C)C)c2c1 (stereo not given)	-	0	-	-	-	5.2µM
N#CC(c1nc2ccccc2nc1N1CCCC1)S(=O)(=O)c1ccccc1 (stereo not given)	0	0	0	0	0	?
CN(C)C(=S)Nc1nc2ccccc2s1	12µM	?	-	?	?	?
Cc1ccc(N2C(=O)Nc3cc(Cl)c(Cl)cc3N2O)cc1Cl	16.9µM	0	0	0	0	0
CCCCN(C(=O)CCCSc1nc2ccccc2[nH]1)c1c(N)n(Cc2ccccc2)c(=O)[nH]c1=O	0	0	-	0	0	0
CC1CCN(c2ccc(NC(=O)c3ccccc3[N+](=O)[O-])cc2)CC1	0	0	0	0	0	?
SMILES	FLuc counter	ELG1 genotox	SMN2 splice enh	NPC1 prom act	Rab9 promoter act	ELG1 repair inh
CC(C)(C)NC(=O)C(c1ccccn1)N(C(=O)C1CSC(=O)C1)c1ccccc1F (stereo not given)	0	0	-	0	0	0
CC1CCc2sc(NC(=S)NC(=O)c3ccccc3)c(C#N)c2C1 (stereo not given)	12µM	0	?	?	?	?
Cc1ccccc1NC(=O)c1cnc2ccccn2c1=O	0.76µM	?	?	?	0.79µM	?
CSc1ccc(C2N=C(c3ccccc3)NO2)cc1 (stereo not given)	8.49µM	?	-	1.26µM	1.78µM	?
O=C(CSc1ccc(-c2ccccc2)nn1)c1cccs1	?	?	18µM	?	?	?
O=C(NC1CCCCC1)c1ccc(CS(=O)(=O)Cc2ccccc2F)o1	0	0	10µM	0	0	0
Cc1ccc(C(=O)Nc2ccc(N3CCN(S(C)(=O)=O)CC3)cc2)cc1	0	0	0	0	0	0
Nc1ccc2c(c1)C(=O)N(c1cccc3ccccc13)C2=O	0	0	-	0	0	0
COC(=O)c1ccc(OC(=O)c2ccccc2F)cc1	13µM	0	0	0	0	?
O=C(Nc1ccc(SC(F)F)cc1)c1cc(-c2ccc3c(c2)OCCO3)on1	5.4µM	-	-	-	-	-
COc1ccccc1/C=C/C(=O)c1ccc(Cl)cc1	7.57µM	?	0	?	0	?
CCOC(=O)Nc1sc(C)c(C)c1C(N)=O	0	0	0	0	0	0

Source: PubChem BioAssay
